# Experimental data as given in PubChem BioAssay (EPA / NIEHS).
# More than one record can exist for a structure, and the calls need not agree. Calls of active or inactive are those of the source. The calls were made as follows: active = hit-call score of the fitted dose curve at least 0.9, where 1 is the maximum; inactive = score below 0.9.
# Test: CCTE_Shafer_MEA_acute_per_network_burst_spike_number_std: CCTE's Neural Acute Assay for Standard Deviation of Number of Spikes in a Network Burst, Shafer Lab (AID 2284020);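 also: fitted for decrease in spike-number SD versus DMSO so actives lower it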
# Procedure, shortened: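 Spontaneous network activity of primary rat cortical neurons is recorded extracellularly before and after a 40-min compound exposure (0.03-40 uM) at 37 C. The endpoint is the well's percent change in burst spike-number SD.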
SMILES,outcome,AC50
O=c1c(-c2ccc(O)cc2)coc2cc(O)ccc12,inactive,
O=C(O)c1ccccc1C(c1ccc(O)cc1)c1ccc(O)cc1,inactive,
CCc1ccc(CCOc2ccc(CC3SC(=O)NC3=O)cc2)nc1 (stereo unspecified),inactive,
OC1CCC(C2CCCCC2)CC1 (stereo unspecified),inactive,
CC(C)CCCCCCOC(=O)CCCCC(=O)OCCCCCCC(C)C,inactive,
CCC(=C(c1ccc(O)cc1)c1ccc(OCCN(C)C)cc1)c1ccccc1,,23.8 µM (active)
Cc1cc(CCN2CCN(c3nsc4ccccc34)CC2)cc2c1NC(=O)CC2(C)C,,7.3 µM (active)
CN(C)C=O,inactive,
OCCC(F)(F)C(F)(F)C(F)(F)C(F)(F)C(F)(F)C(F)(F)C(F)(F)C(F)(F)F,inactive,
CN1CCC[C@H]1c1cccnc1,inactive,
CCCOc1sc(C(=O)N2CCC(c3cc(CN)ccc3F)CC2)c(C)c1Br,inactive,
NC(=O)N(O)[C@@H]1C=C[C@H](Oc2cccc(Oc3ccc(F)cc3)c2)C1,,10 µM (active)
CC(C)(C)c1cc(C(C)(C)C)c(O)c(C(C)(C)C)c1,inactive,
CC#C[C@]1(O)CC[C@H]2[C@@H]3CCC4=CC(=O)CCC4=C3[C@@H](c3ccc(N(C)C)cc3)C[C@@]21C,inactive,9.84 µM (active)
CC(=O)NC1(c2cccc(F)c2)CCN(CC[C@@]2(c3ccc(Cl)c(Cl)c3)CN(c3ccccc3)C(=O)CO2)CC1,inactive,
Oc1cc2ccccc2c2ccccc12,inactive,
CCCCCCCCCCCCN1CCCC1=O,inactive,
CN1CCN(c2ccccc2/C=C2\SCCN(c3ccc(Cl)c(Cl)c3)C2=O)CC1,inactive,
CC[C@H](c1ccc(O)cc1)[C@@H](CC)c1ccc(O)cc1,inactive,
CCCCCCCCCCCCc1ccccc1S(=O)(=O)O,inactive,
CCCCCCCCCCCCCCCS(=O)(=O)Oc1ccccc1,inactive,

# Test: CCTE_Shafer_MEA_acute_per_network_burst_electrodes_number_mean: CCTE's Neural Acute Assay for Mean Number of Electrodes in a Network Burst, Shafer Lab (AID 2284021);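 also: curves fitted for decreases only so hits reduce electrodes per burst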
# Procedure, shortened: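 Rat primary cortical neurons on 48-well MEAs, DIV 13 or 15, were treated at 0.03-40 uM. Spikes were detected at 8x rms noise and recorded at 37 C. The mean electrodes per network burst in a 40 min exposure recording was expressed as percent change from a 40 min baseline.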
SMILES,outcome,AC50
O=c1c(-c2ccc(O)cc2)coc2cc(O)ccc12,inactive,
O=C(O)c1ccccc1C(c1ccc(O)cc1)c1ccc(O)cc1,inactive,
CCc1ccc(CCOc2ccc(CC3SC(=O)NC3=O)cc2)nc1 (stereo unspecified),inactive,
OC1CCC(C2CCCCC2)CC1 (stereo unspecified),inactive,
CC(C)CCCCCCOC(=O)CCCCC(=O)OCCCCCCC(C)C,inactive,
CCC(=C(c1ccc(O)cc1)c1ccc(OCCN(C)C)cc1)c1ccccc1,inactive,
Cc1cc(CCN2CCN(c3nsc4ccccc34)CC2)cc2c1NC(=O)CC2(C)C,,32.4 µM (active)
CN(C)C=O,inactive,
OCCC(F)(F)C(F)(F)C(F)(F)C(F)(F)C(F)(F)C(F)(F)C(F)(F)C(F)(F)F,inactive,
CN1CCC[C@H]1c1cccnc1,inactive,
CCCOc1sc(C(=O)N2CCC(c3cc(CN)ccc3F)CC2)c(C)c1Br,inactive,
NC(=O)N(O)[C@@H]1C=C[C@H](Oc2cccc(Oc3ccc(F)cc3)c2)C1,inactive,
CC(C)(C)c1cc(C(C)(C)C)c(O)c(C(C)(C)C)c1,inactive,
CC#C[C@]1(O)CC[C@H]2[C@@H]3CCC4=CC(=O)CCC4=C3[C@@H](c3ccc(N(C)C)cc3)C[C@@]21C,inactive,7.54 µM (active)
CC(=O)NC1(c2cccc(F)c2)CCN(CC[C@@]2(c3ccc(Cl)c(Cl)c3)CN(c3ccccc3)C(=O)CO2)CC1,inactive,
Oc1cc2ccccc2c2ccccc12,inactive,
CCCCCCCCCCCCN1CCCC1=O,inactive,
CN1CCN(c2ccccc2/C=C2\SCCN(c3ccc(Cl)c(Cl)c3)C2=O)CC1,inactive,
CC[C@H](c1ccc(O)cc1)[C@@H](CC)c1ccc(O)cc1,inactive,
CCCCCCCCCCCCc1ccccc1S(=O)(=O)O,inactive,
CCCCCCCCCCCCCCCS(=O)(=O)Oc1ccccc1,inactive,

# Test: CCTE_Shafer_MEA_acute_network_burst_percentage: CCTE's Neural Acute Assay for Percentage of Network Bursts, Shafer Lab (AID 2284022);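 also: curves fitted for loss so actives lower network burst percentage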
# Procedure, shortened: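 Rat primary cortical neuron networks on 48-well MEA plates, DIV 13 or 15, treated acutely with compound (0.03-40 uM, at least three wells). Percent of spikes within network bursts compared between 40-min recordings before and during exposure at 37 C, expressed as percent change.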
SMILES,outcome,AC50
O=c1c(-c2ccc(O)cc2)coc2cc(O)ccc12,inactive,
O=C(O)c1ccccc1C(c1ccc(O)cc1)c1ccc(O)cc1,inactive,
CCc1ccc(CCOc2ccc(CC3SC(=O)NC3=O)cc2)nc1 (stereo unspecified),inactive,
OC1CCC(C2CCCCC2)CC1 (stereo unspecified),inactive,
CC(C)CCCCCCOC(=O)CCCCC(=O)OCCCCCCC(C)C,inactive,
CCC(=C(c1ccc(O)cc1)c1ccc(OCCN(C)C)cc1)c1ccccc1,inactive,
Cc1cc(CCN2CCN(c3nsc4ccccc34)CC2)cc2c1NC(=O)CC2(C)C,inactive,
CN(C)C=O,inactive,
OCCC(F)(F)C(F)(F)C(F)(F)C(F)(F)C(F)(F)C(F)(F)C(F)(F)C(F)(F)F,inactive,
CN1CCC[C@H]1c1cccnc1,inactive,
CCCOc1sc(C(=O)N2CCC(c3cc(CN)ccc3F)CC2)c(C)c1Br,inactive,
NC(=O)N(O)[C@@H]1C=C[C@H](Oc2cccc(Oc3ccc(F)cc3)c2)C1,inactive,
CC(C)(C)c1cc(C(C)(C)C)c(O)c(C(C)(C)C)c1,inactive,
CC#C[C@]1(O)CC[C@H]2[C@@H]3CCC4=CC(=O)CCC4=C3[C@@H](c3ccc(N(C)C)cc3)C[C@@]21C,inactive,16.2 µM (active)
CC(=O)NC1(c2cccc(F)c2)CCN(CC[C@@]2(c3ccc(Cl)c(Cl)c3)CN(c3ccccc3)C(=O)CO2)CC1,,8.3 µM (active)
Oc1cc2ccccc2c2ccccc12,inactive,
CCCCCCCCCCCCN1CCCC1=O,inactive,
CN1CCN(c2ccccc2/C=C2\SCCN(c3ccc(Cl)c(Cl)c3)C2=O)CC1,inactive,
CC[C@H](c1ccc(O)cc1)[C@@H](CC)c1ccc(O)cc1,inactive,
CCCCCCCCCCCCc1ccccc1S(=O)(=O)O,inactive,
CCCCCCCCCCCCCCCS(=O)(=O)Oc1ccccc1,inactive,
